From PubChem
Shown are actives, neighbours in structure and some others; about 4.6% of the full set was active somewhere.
ssDAF12 agonist: S. stercoralis DAF-12 nuclear receptor activators, primary screen, cell-based, luminescence, HEK293, GRIP1 co-expression, lit1-tk-luc; activation, % at 6.8 µM; 1% of 370,000 active; HEK293 ssDAF-12/GRIP1 lit1-tk-luc reporter; % of 3 µM dafachronic acid response; Nuclear hormone receptor DAF-12 (Strongyloides stercoralis);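 active means activation above the mean over all tested compounds plus 3 SD, cut at about 0.9% in these data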;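 further: 0% = DMSO-only wells and 100% = 3 µM delta7-dafachronic acid wells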
Wee1 degr inh: Wee1 degradation inhibitors, primary screen, cell-based, HeLa, Wee1K328M-luciferase, luminescence | reporter increase, % at 5 µM | 1.2% of 220,000 active | AID 1321, 2008 | HeLa Luc-Wee1K328M stability; 100% = proteasome inhibitor MG132 effect;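 active means activation above the mean of all tested compounds plus 3 SD, set per screening run, cut at about 8.8% in these data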;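 further: cells exposed to compound for 20 h before luminescence read; 0% = DMSO alone and 100% = MG132 at 30 µM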
Target sequence (P30291 whole entry K328M): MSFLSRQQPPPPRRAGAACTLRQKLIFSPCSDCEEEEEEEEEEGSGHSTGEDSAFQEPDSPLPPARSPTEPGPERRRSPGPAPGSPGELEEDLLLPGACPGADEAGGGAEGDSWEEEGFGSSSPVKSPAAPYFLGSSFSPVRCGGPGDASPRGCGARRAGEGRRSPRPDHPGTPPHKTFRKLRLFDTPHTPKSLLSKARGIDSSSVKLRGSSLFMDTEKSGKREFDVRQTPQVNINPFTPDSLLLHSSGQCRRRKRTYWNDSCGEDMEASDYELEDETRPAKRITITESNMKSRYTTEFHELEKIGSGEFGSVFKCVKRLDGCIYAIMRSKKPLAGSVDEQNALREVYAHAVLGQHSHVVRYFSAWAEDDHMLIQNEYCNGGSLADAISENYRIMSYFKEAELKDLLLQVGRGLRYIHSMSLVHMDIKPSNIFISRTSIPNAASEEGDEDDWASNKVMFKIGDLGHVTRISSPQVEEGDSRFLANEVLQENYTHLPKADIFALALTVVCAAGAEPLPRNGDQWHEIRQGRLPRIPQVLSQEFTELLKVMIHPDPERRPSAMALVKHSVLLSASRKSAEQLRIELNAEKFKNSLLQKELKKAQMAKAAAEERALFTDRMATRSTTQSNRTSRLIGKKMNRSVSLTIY
hcDAF-12 act: H. contortus DAF-12 nuclear receptor activators, primary screen, cell-based, luminescence, HEK293, lit1-tk-luc reporter; 1.4% of 370,000 active; activation, % at 6.8 µM; HEK293 hcDAF-12 lit1-tk-luc reporter; 0% DMSO, 100% Δ7-dafachronic acid;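 active means activation above the mean of all tested compounds plus 3 SD, cut at about 5.5% in these data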;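 further: 100% = response to 3 µM Δ7-dafachronic acid high control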
DAX1 inh-1: DAX1 (NR0B1) inhibitors, primary screen, cell-based, HEK293, Gal4-DAX1, luciferase luminescence; HEK293 Gal4-DAX1 luciferase reporter; inhibition, % at 6.75 µM; 0.99% of 340,000 active; AID 504766, 2011;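 active means inhibition above the mean over all tested compounds plus 3 SD, cut at about 4.2% in these data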;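 further: 0% = DAX1-transfected cells with DMSO and 100% = empty-vector control cells with DMSO; inhibition shows as a rise in luminescence from relieved DAX1 repression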
hgDAF-12 ag: H. glycines DAF-12 receptor agonists, primary screen, cell-based, luminescence, HEK293, GAL4 fusion, UAS-luciferase; Nuclear hormone receptor DAF-12 (Heterodera glycines), GAL4 fusion; HEK293 GAL4-hgDAF12 UAS-luciferase reporter, agonist luminescence; normalized to butyrate control; activation, % at 6.8 µM; 1.8% of 370,000 active; AID 687014, 2013;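 active means activation above a cutoff set at the mean of all screened compounds plus 3 SD, cut at about 10% in these data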;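 further: 0% = DMSO wells and 100% = sodium butyrate wells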
DAX1 inh-2: DAX1 (NR0B1) inhibitors on StAR promoter, primary screen, cell-based, luminescence, SF-1 (NR5A1), full-length DAX-1. HEK293T StAR-luciferase reporter, SF-1/DAX-1 repression relief. inhibition, % at 6.8 µM. 1.1% of 370,000 active;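 active means inhibition above the mean over all tested compounds plus 3 SD, cut at about 3.6% in these data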;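 further: 0% = DAX-1 cells with DMSO and 100% = cells lacking DAX-1 with DMSO; higher inhibition means more luminescence from relief of DAX-1 repression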
* = called active by the depositor; nt = no result shown.

SMILES	ssDAF12 agonist	Wee1 degr inh	hcDAF-12 act	DAX1 inh-1	hgDAF-12 ag	DAX1 inh-2
CCCCCCN1CCN(C2CN(Cc3cn(Cc4cccc(C(F)(F)F)c4)nn3)S(=O)(=O)C2)CC1 (centres undefined)	-1	nt	-2	nt	-4	-2
CC(C)(C(=O)N1CCC1(C)C(=O)NS(=O)(=O)c1ccc(Cl)s1)c1ccccc1 (centres undefined)	-1	nt	-1	nt	5	0
Cc1ccc(S(=O)(=O)c2nc(Nc3ccccc3C#N)sc2Cl)cc1	-1	-2	6.3*	0	-2	0
CCOC(=O)C1=C(C)NC(C)=C(C(=O)OCC)C1/C=C/c1ccccc1OC	-2	-3	-2	6.4*	-2	-1
Cc1cccnc1C(c1ccc(F)cc1)N(C)C(=O)C1CCN(CCOc2ccc(Cl)cc2Cl)CC1 (centres undefined)	-1	nt	-1	nt	4	-1
Cc1ccc(C(=O)Nc2ccc(N3CCN(C)CC3)cc2)cc1	1.3*	nt	1	4	10	2
CCN(CCC(=O)Nc1cc(OC)ccc1OC)Cc1ccccc1	-1	nt	-1	nt	0	0
O=C(Nc1ccc(Cl)cc1)OCc1cn(-c2ccc(Cl)cc2)nn1	-1	-1	1	1	0	0
Cc1cccc(Oc2nc3ccccn3c(=O)c2/C=C(\C#N)C(=O)NC2CCS(=O)(=O)C2)c1 (centres undefined)	-1	10*	0	-1	3	-2
O=C(CC1OC(=O)c2ccccc21)Nc1cc(Cl)ccc1N1CCOCC1 (centres undefined)	0	nt	-3	0	-2	1
COc1ccc(CNC(=O)[C@H](Cc2ccccc2)NC(=O)C2CCN(C(=O)[C@H](C)N)CC2)cc1	-1	nt	2	5.0*	3	0
O=C(OC12CCCN(C1)/C(=C/c1ccncc1)C2)c1ccc(Cl)cc1 (centres undefined)	-2	nt	-2	nt	0	-2
COc1cccc(C(=O)Oc2ccccc2/C=C\C(=O)c2cc3ccccc3o2)c1	1.6*	-3	6.5*	-1	10	0
Cn1c(=O)c2c(nc(OCc3ccc4c(c3)OCO4)n2Cc2ccccc2Cl)n(C)c1=O	-1	9.2*	-1	0	1	0
COc1ccc(NC(=O)/C(Cl)=C(/Cl)S(=O)Cc2ccc(Cl)cc2)cn1 (centres undefined)	-3	13*	-7	-4	-15	-3
Cc1ccc(C)c(N2CCN(C(=O)CCc3nc(-c4ccc(Br)cc4)no3)CC2)c1	0	nt	-1	0	6	1
CC(C)(C)c1ccc(NC(=O)COC(=O)CCN2C(=O)c3cccc([N+](=O)[O-])c3C2=O)cc1	-1	17*	0	0	2	0
O=C(NCCc1c[nH]c2ccccc12)OCc1cn(Cc2cccc(F)c2F)nn1	-1	nt	-3	nt	0	1
O=C(Oc1ccccc1/C=C\C(=O)c1cc2ccccc2o1)c1ccccc1	0	2	6.2*	0	10	1
CCCCNC(=O)C(CC)(ONc1ccccc1C(F)(F)F)c1ccccc1 (centres undefined)	-1	nt	-2	-1	-1	0
CCOC(=O)N1CCN(C(=O)C2CC(c3ccccc3OC)=NO2)CC1 (centres undefined)	-1	2	3	-1	2	0
CCN1CCN(Cc2ccc(NC(=O)Nc3ccccc3OC)cc2)CC1	0	0	5	2	12*	1
N#CC1=C(N)n2c(s/c(=C\c3ccco3)c2=O)=C(C#N)C1c1ccco1 (centres undefined)	1.6*	-3	3	1	0	0
Cc1ccc(C(=O)Nc2ccc(-c3csc(C)n3)cc2)cc1	-1	1	0	0	9	1
COc1cc(F)ccc1-c1csc(C(NC(C)=O)c2ccc(F)c(F)c2)n1 (centres undefined)	-1	nt	0	nt	3	2
SMILES	ssDAF12 agonist	Wee1 degr inh	hcDAF-12 act	DAX1 inh-1	hgDAF-12 ag	DAX1 inh-2
CC(=O)Nc1ccc(NC(=O)CCn2nnc3ccccc32)cc1	1.3*	3	4	-1	1	0
Cc1cccc(NC(=O)Nc2ccc(C)c(C)c2)n1	1	6	6.2*	2	7	1
COc1ccc(CCNc2nc3ccccc3n3cnnc23)cc1OC	-1	-3	0	3	-2	0
Nn1c(SCC(=O)Nc2cccc3ccccc23)nnc1-c1cc(-c2ccc(Cl)cc2)n[nH]1	0	nt	2	nt	-2	0
Fc1cccc(/C=N/Nc2ccccn2)c1	0	2	2	2	2	2
Oc1ccccc1CNc1ccc(Br)cn1	-1	1	4	2	12*	1
O=C(C1CCCO1)N1CCc2ccccc21 (centres undefined)	1.8*	-1	5	0	3	1
O=C(c1cc(C2CC2)on1)N(C1CCCCC1)C1CCOCC1	-2	nt	-1	nt	-2	1
CCn1cnc2cc(NC(=O)c3cccs3)ccc21	-1	2	3	1	7	3.9*
CCCOc1cccc(C(=O)N/N=C/c2ccoc2)c1	-1	nt	3	1	2	1
O=C(N[C@H](Cc1ccccc1)C(=O)NCc1ccccn1)[C@H]1O[C@@H](n2ccc(=O)[nH]c2=O)[C@H](O)[C@@H]1O	-1	nt	2	nt	-1	0
COc1ccc(Cc2c(-c3cccc(Cl)c3)nc3ccc(C)cn23)c(C)c1	0	nt	1	nt	10	4.0*
O=C1CC(C(=O)Nc2ccccc2)S/C(=N\NC(=O)c2ccccc2Cl)N1 (centres undefined)	-2	0	0	4.3*	3	0
S=c1nc(-c2ccccc2)[nH]c2ccccc12	0	7	3	0	1	-1
CCOC(=O)Cc1c(C)nc(SC)[nH]c1=O	-1	1	0	0	11*	0
Cc1cc(C(=O)COC(=O)c2cccc(NS(C)(=O)=O)c2)c(C)n1CC1CCCO1 (centres undefined)	-3	nt	-2	-1	-10	-4
Clc1ccc(Nc2nc(-c3ccncc3)cs2)cc1	1	0	1	0	7	1
C/C(CC(=O)Nc1ccc(Cl)c(C(F)(F)F)c1)=N\NC(N)=S	-1	-2	1	1	-2	0
O=C(COc1ccc(Cl)cc1Cl)NC(=O)N1CCCCC1	0	0	2	2	12*	2
O=C(CSc1nc2nc(-c3cccs3)cc(C(F)(F)F)c2c(=O)[nH]1)C(F)(F)F	-2	nt	1	2	13*	1
